{"source": "PubChem BioAssay", "note": "Active and inactive are the calls of the source. No rule for the calls is given here."}
{"target": "Pantothenate synthetase (Mycobacterium tuberculosis (strain ATCC 25618 / H37Rv)) (UniProt P9WIL5)", "sequence (P9WIL5 whole entry, looked up)": "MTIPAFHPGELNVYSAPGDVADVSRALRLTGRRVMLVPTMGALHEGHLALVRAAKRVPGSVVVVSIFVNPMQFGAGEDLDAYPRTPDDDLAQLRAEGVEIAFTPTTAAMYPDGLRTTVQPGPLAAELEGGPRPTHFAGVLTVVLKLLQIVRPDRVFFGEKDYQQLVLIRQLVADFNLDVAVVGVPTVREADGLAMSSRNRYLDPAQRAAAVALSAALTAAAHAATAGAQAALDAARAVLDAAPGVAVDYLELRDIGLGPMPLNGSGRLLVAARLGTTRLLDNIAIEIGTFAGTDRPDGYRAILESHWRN", "experiment": "Recombinant Mtb pantothenate synthetase (PanC) inhibitors, coupled enzyme, confirmatory (AID 375);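 also: 0% = full reaction with vehicle and 100% = no enzyme background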", "conditions": "coupled enzyme assay; at 10 µM, hits give high values"}
{"smiles": "CCOC(=O)CNc1ccc2c(c1)OCO2", "inhibition": "0% (inactive)"}
{"smiles": "Clc1cccc(N2CCN(Cc3nc(-c4ccccc4)no3)CC2)c1", "inhibition": "0% (inactive)"}
{"smiles": "CC(C)(C)SCCNC(=O)CN1C(=O)c2ccccc2S1(=O)=O", "inhibition": "0% (inactive)"}
{"smiles": "CCN(C(=O)c1cc(Cl)ccc1OC)c1ccccc1", "inhibition": "0% (inactive)"}
{"smiles": "Cc1n[nH]c(C)c1S(=O)(=O)N1CCCCCC1", "inhibition": "0% (inactive)"}
{"smiles": "CCOC(=O)/C=C(\\C)Sc1cc(=O)oc2ccccc12", "inhibition": "6% (inactive)"}
{"smiles": "CCOC(=O)c1c(C(F)(F)C(F)(F)C(F)(F)C(F)(F)F)n[nH]c1C", "inhibition": "8% (inactive)"}
{"smiles": "CSc1nnc(-c2cnccn2)n1C", "inhibition": "0% (inactive)"}
{"smiles": "CC(=O)NCCn1ccc2ccccc21", "inhibition": "0% (inactive)"}
{"smiles": "CCCOc1cccc(-c2nnc(N)s2)c1", "inhibition": "0% (inactive)"}
{"smiles": "NS(=O)(=O)c1cc2c(cc1C(F)(F)F)NC(Cc1ccccc1)NS2(=O)=O", "note": "(stereo not given)", "inhibition": "0% (inactive)"}
{"smiles": "CCOc1ccc(Cn2nnc(C(=O)Nc3cc(C)cc(C)c3)c2N)cc1", "inhibition": "0% (inactive)"}
{"smiles": "COc1ccccc1Nc1ncnc2c1cnn2-c1cccc(C)c1", "inhibition": "0% (inactive)"}
{"smiles": "C=CCn1c(Cc2csc(N)n2)nnc1SCC(=O)OCC", "inhibition": "1% (inactive)"}
{"smiles": "CCCC(=O)NCCc1cc2c(C)ccc(C)c2[nH]c1=O", "inhibition": "0% (inactive)"}
{"smiles": "Cc1cccc(N2C(=O)CC(N3CCN(Cc4ccc(Cl)cc4)CC3)C2=O)c1", "note": "(stereo not given)", "inhibition": "0% (inactive)"}
{"smiles": "Brc1cccc(-c2cnc3n2CCCCC3)c1", "inhibition": "4% (inactive)"}
{"smiles": "Cc1occc1C(=O)N1CCN(c2ncccn2)CC1", "inhibition": "6% (inactive)"}
{"smiles": "O=C(C1CCCN(S(=O)(=O)c2cnc[nH]2)C1)N1CC(=O)N(CCc2ccccc2)C(=O)C1", "note": "(stereo not given)", "inhibition": "0% (inactive)"}
{"smiles": "O=C(NCc1ccco1)c1cc2sccc2n1Cc1ccccc1", "inhibition": "0% (inactive)"}
{"smiles": "COc1ccc(N2C(=O)CCC(C(=O)N3CCCCC3)C2c2ccc(OC)c(OC)c2)cc1", "note": "(stereo not given)", "inhibition": "6% (inactive)"}
{"smiles": "CN(CCc1ccccn1)c1ncnc2[nH]ncc12", "inhibition": "0% (inactive)"}
{"smiles": "CCC(CC)n1[nH]c(=O)c2c(C)cc(C)nc21", "inhibition": "3% (inactive)"}
{"smiles": "Cc1nc(CNS(=O)(=O)c2ccc3c(c2)OCCO3)cs1", "inhibition": "0% (inactive)"}
{"smiles": "COc1cc(Br)cc(CN2CCN(C/C=C/c3ccccc3)CC2)c1O", "inhibition": "0% (inactive)"}
{"smiles": "c1ccc2[nH]c(-c3cscn3)nc2c1", "inhibition": "0% (inactive)"}
{"smiles": "CC(=O)c1cccc(NC(=O)N2CCCC2C(=O)NCc2ccc(C)cc2)c1", "note": "(stereo not given)", "inhibition": "4% (inactive)"}
{"smiles": "CCCCN1C[C@H](O)[C@@H](O)[C@H](O)[C@H]1CO", "inhibition": "0% (inactive)"}
{"smiles": "Cc1ccc(Cn2c(SCCN3CCCCC3)nc3c2c(=O)[nH]c(=O)n3C)cc1", "inhibition": "2% (inactive)"}
{"smiles": "O=C(NC1CCCC1)C(c1ccco1)N(Cc1ccccc1)C(=O)c1csnn1", "note": "(stereo not given)", "inhibition": "0% (inactive)"}
{"smiles": "COc1ccc(-c2ccc(-c3noc(-c4cccs4)n3)c(OC)n2)cc1", "inhibition": "0% (inactive)"}
{"smiles": "CC1(C)SC2[C@H](NC(=O)C(NC(=O)N3CCNC3=O)c3ccccc3)C(=O)N2C1C(=O)O", "note": "(stereo not given in full)", "inhibition": "0% (inactive)"}
{"smiles": "O=C(O)C(c1ccccc1)N1CCCC1", "note": "(stereo not given)", "inhibition": "0% (inactive)"}
{"smiles": "O=C(c1ccco1)N1CCN(C(=O)c2sccc2-c2ccccc2)CC1", "inhibition": "0% (inactive)"}
{"smiles": "O=C(CSc1nc(-c2ccco2)cc(C(F)(F)F)n1)NCCCn1ccnc1", "inhibition": "8% (inactive)"}
{"smiles": "C/C(N)=C(/C#N)C(=O)COC(=O)c1cc(S(=O)(=O)N2CCCCC2)ccc1C", "inhibition": "0% (inactive)"}
{"smiles": "COc1ccc(C2C(C(C)=O)=C(C)N=c3s/c(=C\\c4ccc5c(c4)OCO5)c(=O)n32)c(OC)c1", "note": "(stereo not given)", "inhibition": "0% (inactive)"}
{"smiles": "O=S(=O)(NCC1CCCO1)c1cc(Cl)ccc1Br", "note": "(stereo not given)", "inhibition": "0% (inactive)"}
{"smiles": "COc1ccccc1OCc1ccc(C(=O)Nc2ccncc2)o1", "inhibition": "2% (inactive)"}
{"smiles": "CCOC(=O)c1oc2cc(OCC(N)=O)ccc2c(=O)c1-c1ccc(OC)c(OC)c1", "inhibition": "3% (inactive)"}
